We go through 40 compounds from PubChem BioAssay (NCATS).

Active and inactive are the calls of the source. The call rests on the fitted dose curve; in most records, active means well fitted inhibition curve with a large enough effect; inconclusive means small, poorly fitted or top-dose-only effect; inactive means no such curve, though single readings can be large or run the other way.
Potency means the concentration at half of the fitted maximal effect.

This assay in a line: qHTS assay for measurement of the activity of small molecule inhibitors on Zika virus induced Caspase-3 activity in human astrocytoma cells (AID 1224859).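 On activity change, negative = inhibition: plate controls were ZIKV-infected untreated cells for no effect and uninfected cells for full effect.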 The following applies: SNB-19 ZIKV-induced caspase-3/7, luminescence, 6 h; series mostly up to 45.7 µM; activity change, negative = inhibition: at the top concentration. The source says: National Center for Advancing Translational Sciences [NCATS]
Johns Hopkins University School of Medicine
Increase in the Caspase-3 activity indicates an activation of apoptosis cell death pathway caused by Zika virus infection in certain types of neuronal cells including human neural progenitor cells (hNPCs), astrocytes, and astrocytoma cell line (SNB-19). This cell-based caspase-3 activity assay measures the increased caspase-3 activity in the astrocytoma cell line (SNB-19) after a 6-hour Zika virus infection with a luminescence readout. A decrease in the luminescence signal in this assay by small molecule treatment indicates an inhibitory effect of that small molecule on the Zika virus induced caspase-3 activity that may correlate with its effect on reduction of Zika virus caused cell death.
The medium for SNB-19 cells is composed of RPMI 1640 (ATCC, Cat.# 30-2001), 10% fetal bovine serum (FBS) (GE healthcare Life Sciences, Cat.# SH30071.03), and 1% Pen/Strep (Gibco, Cat.# 15140-122). A Caspase-Glo 3/7 assay kit (catalog number G8092; Promega, Madison, WI) was used to detect caspase-3 activity induced by Zika virus infection in human cells. The reagent mixture was reconstituted as described in the protocol from the manufacturer. Polystyrene tissue culture treated and PDL coated white plates were obtained from Greiner Bio-One (Monroe, NC). Cells were seeded in 384- or 1536-well assay plates and cultured at 37 C with 5% CO2 for 16 to 20 hours. The typical cell seeding density in the 1536-well plate assay is 250 cells/well in 3ul medium for SNB-19 cells in tissue culture treated plates. Compounds were added to cells and incubated for one hour before addition of ZIKV solution to cells (2 FFU/cell). After incubation at 37 C with 5% CO2 for 6 hours, the reagent mixture of Caspase-Glo 3/7 assay kit was added to each well, followed by incubation at room temperature for 30 minutes. The luminescence intensity of the assay plates was measured using a ViewLux plate reader (PerkinElmer). Data were normalized by using the cell-containing wells without ZIKV as a negative control (0% induction of caspase 3/7 activity) and wells containing ZIKV infected cells (Caspase-3 activity induced) as a positive control (100% induction of caspase 3 activity). The percentage inhibitions of the increased Caspase-3 activity by small molecule inhibitors were then calculated.
For orientation: Quantitative high-throughput screening tests each substance at several concentrations.
For the compound `O=C(O)C1(Cc2cccc(Nc3nccs3)n2)CCC(Oc2cccc(Cl)c2F)CC1` (stereo not given), the “activity change, negative = inhibition” value was 31.8% (inactive).

In the case of `CN1CC[C@@H](c2c(O)cc(O)c3c(=O)cc(-c4ccccc4Cl)oc23)[C@@H](O)C1`, the “activity change, negative = inhibition” value is 17.2% (inactive).

In the case of `O=c1[nH]c(=O)n(C2CCCO2)cc1F` (stereo not given), the “activity change, negative = inhibition” value is -6.55% [at 92.8 µM] (inactive).

On to `COc1cccc2nc(-c3cccs3)nc(NN3C(=O)C=C(C)C3=O)c12`, for which the “activity change, negative = inhibition” value is 129% (inactive).

On to `COc1ccc(CC2c3cc(OC)c(OC)cc3CC[N+]2(C)CCC(=O)OCCCCCOC(=O)CC[N+]2(C)CCc3cc(OC)c(OC)cc3C2Cc2ccc(OC)c(OC)c2)cc1OC` (stereo not given), for which the activity change, negative = inhibition was 7.2% [at 9.06 µM] (inactive).

For the compound `CC1(O)CC(c2nc(-c3ccc4ccc(-c5ccccc5)nc4c3)c3c(N)nccn23)C1` (stereo not given), the “activity change, negative = inhibition” value was -6.49% (inactive).

With `COc1ccc(OC)c(-c2nnc3ccc(-c4ccc(OC)c(O[C@@H]5CCOC5)c4)nn23)c1`, the “activity change, negative = inhibition” value is -23.1% (inactive).

In the case of `Cc1cnc(Nc2ccc(F)cc2Cl)nc1-c1c[nH]c(C(=O)N[C@H](CO)c2cccc(Cl)c2)c1`, the “activity change, negative = inhibition” value is 6.11% (inactive).

As for `CC(C)(C)OC(=O)Nc1ccc(-c2cc(C(=O)NCCCCCCC(=O)NO)no2)cc1`, the “activity change, negative = inhibition” value was 11.4% (inactive).

For the compound `CCC(=C(c1ccccc1)c1ccc(OCCN(C)C)cc1)c1ccccc1`, the “activity change, negative = inhibition” value was 62.8% (inactive).

For `C[C@H]1C[C@@H]2[C@@H]([C@@H](O)C[C@@]3(C)[C@H]2CC[C@]3(O)C(=O)CO)[C@@]2(C)C=CC(=O)C=C12`, the “activity change, negative = inhibition” value was -3.53% (inactive).

Regarding `Cc1cccc(C=NNc2cc(N3CCOCC3)nc(OCCc3ccccn3)n2)c1`, the “activity change, negative = inhibition” value is -2.02% (inactive).

Turning to `CC(=O)c1c(C)c2cnc(Nc3ccc(N4CCNCC4)cn3)nc2n(C2CCCC2)c1=O`, the “activity change, negative = inhibition” value is 17.4% (inactive).

On to `COCCOc1ccc2c(c1)ncn2-c1ccc2cccc(N3CCC(N)CC3)c2n1`, for which the “activity change, negative = inhibition” value was -0.228% (inactive).

Turning to `C=CC(=O)Nc1cc2c(Nc3ccc(F)c(Cl)c3)ncnc2cc1OCCCN1CCOCC1`, the “activity change, negative = inhibition” value is 91.6% (inactive).

As for `Cc1cc(Nc2nc(N[C@@H](C)c3ccc(F)cc3)c(C#N)cc2F)n[nH]1`, the “activity change, negative = inhibition” value is 54.6% (inactive).

For the compound `CN(C)Cc1c(C(=O)NCCOc2ccc(C(=O)NO)cc2)oc2ccccc12`, the “activity change, negative = inhibition” value was -5.52% (inactive).

Take `O=C(O)Cn1nnc(-c2cc(N3CCC(Oc4cc(F)ccc4Br)CC3)no2)n1`: the “activity change, negative = inhibition” value is 5.08% (inactive).

In the case of `COc1ccc(C(=O)CC2(O)C(=O)Nc3c(Cl)ccc(Cl)c32)cc1` (stereo not given), the “activity change, negative = inhibition” value was 48% (inactive).

Take `CC1(C)OC2=C(C(=O)c3ccccc3C2=O)[C@H](NCc2ccccc2)[C@H]1O`: the “activity change, negative = inhibition” value was 33.5% (inactive).

On to `COc1ccc(CC2SC(=O)NC2=O)cc1C(=O)NCc1ccc(C(F)(F)F)cc1` (stereo not given), for which the “activity change, negative = inhibition” value is -1.14% (inactive).

For `COc1ccc2c(c1)CC[C@@H](CN(C)CC(=O)O)[C@H]2c1ccccc1`, the “activity change, negative = inhibition” value is 20.8% (inactive).

As for `C[C@@H](Oc1cc(-c2cnn(C3CCNCC3)c2)cnc1N)c1c(Cl)ccc(F)c1Cl`, the “activity change, negative = inhibition” value was 51.1% (inactive).

In the case of `Nc1ncnc2c1c(-c1cnc3[nH]ccc3c1)nn2C1CCCC1`, the “activity change, negative = inhibition” value is 220% (inactive).

Regarding `NC(=O)c1cccc2cn(-c3ccc([C@@H]4CCCNC4)cc3)nc12`, the “activity change, negative = inhibition” value is -1.06% (inactive).

On to `CS(=O)(=O)c1ccc(-c2cnc(N)c(C(=O)Nc3ccccc3)n2)cc1`, for which the “activity change, negative = inhibition” value is 10.4% (inactive).

Take `COC(=O)c1ccc2c(C(=Nc3ccc(N(C)C(=O)CN4CCN(C)CC4)cc3)c3ccccc3)c(O)[nH]c2c1`: the “activity change, negative = inhibition” value was 60.2% (inactive).

In the case of `Cc1cc(Nc2cc(N3CCN(C)CC3)nc(C=Cc3ccccc3)n2)n[nH]1`, the “activity change, negative = inhibition” value is 62.7% [at 92.8 µM] (inactive).

Turning to `Cc1c(NC(=O)OC[C@@H]2COCCN2)cn2ncnc(Nc3ccc4c(cnn4Cc4cccc(F)c4)c3)c12`, the “activity change, negative = inhibition” value is -9.12% (inactive).

Turning to `O=C(c1ccc(Nc2nccc(-c3cc4ccccc4s3)n2)cc1)N1CCC(N2CCCC2)CC1`, the “activity change, negative = inhibition” value is 17% (inactive).

Consider `Clc1ccc2ncc(-c3cccc(NC4CNC4)n3)n2c1`, for which the “activity change, negative = inhibition” value is 25.9% (inactive).

In the case of `COc1c(OCCCN2CCOCC2)ccc2c3n(c(=NC(=O)c4cnc(N)nc4)nc12)CCN3`, the “activity change, negative = inhibition” value is 16.6% [at 20.5 µM] (inactive).

As to `O=C(C=Cc1cccc(S(=O)(=O)Nc2ccccc2)c1)NO`, the “activity change, negative = inhibition” value is 38.1% [at 92.8 µM] (inactive).

With `Cc1cc(N2CCOCC2)cc2[nH]c(-c3c(NC[C@@H](O)c4cccc(Cl)c4)cc[nH]c3=O)nc12`, the “activity change, negative = inhibition” value was 50.2% (inactive).

Consider `CCC1=C[C@@H]2CN(C1)Cc1c([nH]c3ccccc13)[C@@](C(=O)OC)(c1cc3c(cc1OC)N(C)[C@@H]1[C@@](O)(C(=O)OC)[C@H](OC(C)=O)[C@]4(CC)C=CCN5CC[C@]31[C@@H]54)C2`, for which the “activity change, negative = inhibition” value was -25.7% (inactive).

On to `O=c1c2ccccc2nc2n1CCc1c-2[nH]c2ccccc12`, for which the Potency is 7.94 µM (active).

Consider `O=C(Nc1cc(C(F)(F)F)cc(C(F)(F)F)c1)c1cc(Cl)ccc1O`, for which the “activity change, negative = inhibition” value is 28.2% (inactive).

Consider `CC(C)(C)c1cc(C(C)(C)C)c(NC(=O)c2c[nH]c3ccccc3c2=O)cc1O`, for which the “activity change, negative = inhibition” value was 30.3% (inactive).

For the compound `Cc1c(C)n(Cc2ccc(-c3ccccc3C(=O)O)cc2)c2ccc(C(=O)N[C@@H](C)c3ccc([N+](=O)[O-])cc3)cc12`, the “activity change, negative = inhibition” value is 3% (inactive).

Regarding `Clc1cccc(-n2nnnc2NCc2ccccc2Oc2ccccn2)c1Cl`, the “activity change, negative = inhibition” value was 7.5% (inactive).
